Screening results deposited in PubChem BioAssay by Johns Hopkins Ion Channel Center.
KCNQ2 enhance: potentiators of rat KCNQ2 potassium channel. Potassium voltage-gated channel subfamily KQT member 2 (Rattus norvegicus), O88943. CHO-K1 KCNQ2, FluxOR thallium flux fluorescence; active compounds read high. B-score at 10 µM. 0.54% of 310,000 active. AID 2239, 2010;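 active means fluorescence ratio B-score at least 3 SD of library B-scores, with initial fluorescence B-score within 3 of them, cut at about 5.3 in these data; same plate scores as AID 2156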;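 further: B-score of peak minus minimum over baseline fluorescence ratio after K+ and Tl+ stimulus; positive B-score means potentiation of KCNQ2 with more thallium influx and brighter signal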
Target sequence (O88943 whole entry, looked up): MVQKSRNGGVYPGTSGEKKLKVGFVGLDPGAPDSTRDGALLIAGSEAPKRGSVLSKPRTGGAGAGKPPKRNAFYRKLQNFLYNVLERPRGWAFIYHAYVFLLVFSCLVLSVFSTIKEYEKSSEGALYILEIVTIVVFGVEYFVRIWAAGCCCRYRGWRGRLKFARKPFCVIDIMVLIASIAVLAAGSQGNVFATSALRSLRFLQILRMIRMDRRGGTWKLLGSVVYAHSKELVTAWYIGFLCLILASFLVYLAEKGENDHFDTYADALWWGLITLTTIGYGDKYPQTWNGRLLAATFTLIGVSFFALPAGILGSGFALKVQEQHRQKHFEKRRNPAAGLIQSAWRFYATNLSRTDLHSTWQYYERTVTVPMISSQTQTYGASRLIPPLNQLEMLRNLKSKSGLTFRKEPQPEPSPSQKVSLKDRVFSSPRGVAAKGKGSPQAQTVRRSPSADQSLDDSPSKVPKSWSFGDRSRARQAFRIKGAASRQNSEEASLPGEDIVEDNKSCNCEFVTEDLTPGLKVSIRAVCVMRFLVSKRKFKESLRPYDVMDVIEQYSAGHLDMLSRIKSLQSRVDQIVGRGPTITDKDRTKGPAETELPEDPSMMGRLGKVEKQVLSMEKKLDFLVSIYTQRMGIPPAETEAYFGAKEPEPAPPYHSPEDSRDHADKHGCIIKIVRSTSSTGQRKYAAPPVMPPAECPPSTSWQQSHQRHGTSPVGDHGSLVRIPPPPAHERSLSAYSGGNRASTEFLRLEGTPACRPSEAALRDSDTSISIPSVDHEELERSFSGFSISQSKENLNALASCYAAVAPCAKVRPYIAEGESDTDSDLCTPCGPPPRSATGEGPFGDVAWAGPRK
KCNQ2 block: rat KCNQ2 potassium channel inhibitors, primary screen, cell-based, CHO-K1, FluxOR thallium flux, B-score; 1.1% of 310,000 active; 20 min; active compounds read low; Potassium voltage-gated channel subfamily KQT member 2 (Rattus norvegicus), O88943; B-score at 10 µM;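 active means fluorescence ratio B-score at most minus 3 library SDs, with starting brightness B-score within 2 library SDs, cut at about -5.5 in these data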
KCNQ2 inh conf: rat KCNQ2 potassium channel inhibitors, confirmation, cell-based, thallium flux; shares compounds with KCNQ2 block; KCNQ2-expressing cells, inhibition; active compounds read low; activity change, negative = inhibition, % at 10 µM; 57% of 1,000 active;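 further: 0% = vehicle wells and values are ratio percent relative to vehicle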
KCNQ1 spec: human KCNQ1 channel inhibition, counter-screen for KCNQ2 inhibitor project, cell-based, FluxOR thallium flux; 15% of 1,000 active; activity change, negative = inhibition, % at 10 µM; AID 493026, 2011; KCNQ1-expressing cells, FluxOR thallium flux fluorescence; active compounds read low; shares compounds with KCNQ2 block;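 active means activity change at least 3 SD of negative controls below their mean in both duplicate wells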;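 further: CHO cells stably transfected with KCNQ1 and depolarized by potassium stimulus; peak minus minimum fluorescence over baseline after thallium addition; 0% = vehicle negative control and -100% = blank without thallium stimulus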
CHO Tl ctr: thallium flux change in parental CHO cells, counter-screen for KCNQ2 inhibitor project | shares compounds with KCNQ2 block | active compounds read low | activity change, % at 10 µM | 14% of 1,000 active | AID 493029, 2011;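 further: 0% = vehicle negative controls with stimulus buffer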
KCNQ2 patch conf: rat KCNQ2 channel inhibitors, confirmation, cell-based, automated patch clamp, single concentration. shares compounds with KCNQ2 block. KCNQ2-expressing cells, automated patch clamp current. calls only at 10 µM. 49% of 550 active
Starred values were filed as active, the others as inactive; i = inactive; x = no result given; + = active, no number. An excerpt weighted towards active compounds, which were near 1.6% of everything screened. Unless noted, how the calls were made is not given here.

SMILES	KCNQ2 enhance	KCNQ2 block	KCNQ2 inh conf	KCNQ1 spec	CHO Tl ctr	others
Cc1ccccc1NC(=O)CSc1ccsc1[N+](=O)[O-]	1.55	i	x	x	x
NC(=O)C1(N2CCCCC2)CCN(CC(=O)Nc2ccc(Oc3ccccc3)cc2)CC1	0.6	i	x	x	x
Cc1ccc(C)c(N2CCN(C(=O)c3ccc4c(c3)c(C)c(C)n4C)CC2)c1	-6.64	-6.64*	i	i	i
O=c1[nH]cnc2c1sc1nc(-c3ccccc3)c3c(c12)CCCC3	1.54	i	x	x	x
COc1ccc(CNCCC(c2ccccc2)c2ccc3c(c2)OCO3)cc1 (configuration not stated)	x	i	x	x	x
CC(=O)N[C@@H]1[C@@H](O)[C@@H]2OC(c3ccccc3)OC[C@H]2O[C@@H]1N=[N+]=[N-] (some centres not stated)	x	i	x	x	x
Cc1cc(C)c(C)c(S(=O)(=O)NCC(=O)O)c1C	0.38	i	x	x	x
COc1ccc(CCNC(=O)c2cc(S(=O)(=O)N3CCOCC3)cn2C)cc1OC	x	i	x	x	x
CCCCN(C)CC(O)Cn1cc(/C=C/C(=O)c2ccc(C)cc2)c2ccccc21 (configuration not stated)	-9.65	-9.65*	i	i	i
Cc1ccccc1CN(C)CC(=O)Nc1ccccc1Oc1ccccc1	-7.46	-7.46*	-32.5%*	-31.5%*	-25.5%*	KCNQ2 patch conf=i
Cn1c(SC(C(=O)Nc2ccc(F)cc2)c2ccccc2)nc2ccccc21 (configuration not stated)	1.34	i	x	x	x
Cc1cccc(C)c1OCc1cc(C(=O)N2CCC(c3ccccc3)CC2)no1	-9.17	-9.17*	-23.5%*	i	i	KCNQ2 patch conf=+
O=[N+]([O-])c1cc([N+](=O)[O-])c2c(=Nc3ccccc3)n(-c3ccccc3)n(O)c2c1	-9.75	-9.75*	-34.0%*	-39.5%*	-27.5%*	KCNQ2 patch conf=+
CCOc1ccc(Nc2ccnc3cc(Cl)ccc23)cc1	x	i	x	x	x
O=C(COC(=O)/C(=C/c1cccs1)c1cccs1)NC(c1ccccc1)c1ccccc1	-8.64	-8.64*	i	i	i
CCOC(=O)C(NC(=O)c1ccc(Cl)cc1Cl)(Nc1ccc(C)cc1)C(F)(F)F (configuration not stated)	-8.52	-8.52*	i	i	i
COc1ccccc1C(c1nnnn1Cc1ccccc1)N1CCN(c2nc3ccccc3s2)CC1 (configuration not stated)	-8.82	-8.82*	-31.0%*	i	i	KCNQ2 patch conf=+
Clc1ccc(SCc2nc3ccccc3[nH]2)cc1	x	i	x	x	x
O=C(COc1cccc(Br)c1)NN=C1c2ccccc2-c2ccccc21	x	i	x	x	x
Cc1ccccc1OCC(O)CN(Cc1ccccc1O)C1CCCCC1 (configuration not stated)	-7.41	-7.41*	-28.5%*	i	i	KCNQ2 patch conf=+
N#Cc1cc(-c2ccccc2)cnc1Sc1ccc(Cl)cc1	-6.81	-6.81*	i	i	i
CCN(CC)CCN1C(=O)C2C(C(=O)Nc3cc(C)cc(C)c3)C3C=CC2(O3)C1C(=O)NC1CCCCC1 (configuration not stated)	1.11	i	x	x	x
O=C(NC(=S)N1CCN(c2ccc([N+](=O)[O-])cc2)CC1)c1ccccc1F	x	i	x	x	x
O=C(NCCn1cc(SCc2ccccc2)c2ccccc21)c1ccccc1F	-8.18	-8.18*	i	i	i
CCOc1ccc(-c2cc(C(=O)Nc3ccc4c(c3)OCCO4)c3ccccc3n2)cc1	-9.14	-9.14*	i	i	i
SMILES	KCNQ2 enhance	KCNQ2 block	KCNQ2 inh conf	KCNQ1 spec	CHO Tl ctr	others
CCNC(=O)NC(=O)C(C)OC(=O)CNS(=O)(=O)c1c(Cl)cc(Br)cc1Cl (configuration not stated)	0.03	i	x	x	x
Oc1ccc(-c2nc3c4c(ncn3n2)-c2ccccc2CC42CCCC2)cc1	0.01	i	x	x	x
Cc1ccc(-c2csc(N3C(=N)SCC3=O)n2)cc1	0.11	i	x	x	x
c1ccc(-c2n[nH]c(-c3ccccn3)n2)nc1	0.82	i	x	x	x
CC1CCc2sc(-c3n[nH]c(=S)o3)cc2C1 (configuration not stated)	2.68	i	x	x	x
CN(C(=O)c1nn(C)c2c1CSc1ccccc1-2)c1ccccc1Cl	-6.74	-6.74*	-37.0%*	-40.5%*	-33.5%*	KCNQ2 patch conf=i
COc1cc(C)c(Cl)cc1S(=O)(=O)NCc1ccco1	0.69	i	x	x	x
COc1ccc(-c2cc(C(=O)N3CC(C)CC(C)C3)c3ccccc3n2)cc1OC (configuration not stated)	-10.6	-10.6*	-31.0%*	i	i	KCNQ2 patch conf=+
CC(=O)Nc1ccc(C)c(NS(=O)(=O)c2cccc(C(F)(F)F)c2)c1	x	i	x	x	x
Cn1nc([N+](=O)[O-])nc1N1CCOCC1	0.45	i	x	x	x
Cc1ccc(NC(=O)c2ccccc2OCC(=O)Nc2cccc(Cl)c2C)nc1	x	i	x	x	x
Cc1cc(C)c(NC(=O)/C(=C/c2ccccc2)c2ccccc2)c(C)c1	-7.48	-7.48*	i	i	i
O=C(CC12CC3CC(CC(C3)C1)C2)Nc1ccccc1N1CCOCC1	-6.85	-6.85*	-30.0%*	-34.5%*	-20.5%*	KCNQ2 patch conf=i
CC(C)(C)c1ccc(C(=O)NCc2nnc(SCC(=O)NC3CCCCC3)o2)cc1	x	i	x	x	x
COc1ccc(CNC(=O)CCC(=O)Nc2nnc(CC(C)C)s2)cc1	0.17	i	x	x	x
COc1ccccc1/C=C/C(=O)OCC(=O)Nc1ccccc1Sc1ccccc1	-6.81	-6.81*	-30.0%*	i	i	KCNQ2 patch conf=i
Fc1ccc(-c2cc(C(F)(F)F)nc(-n3cccn3)n2)cc1	x	i	x	x	x
CCOc1ccc(N(CC(=O)N2CCc3ccccc32)S(=O)(=O)c2c(C)noc2C)cc1	x	i	x	x	x
O=S(=O)(c1ccc(NC(=S)N/N=C/c2ccc(O)c(O)c2)cc1)N1CCOCC1	x	i	x	x	x
CCC(C)NC(=O)CCc1c(C)nc2c(c(C)nn2-c2ccccc2)c1C (configuration not stated)	1.95	i	x	x	x
COC(=O)c1cn(NC(=O)c2cccc(N(C)C)c2)c(=O)c2ccccc12	-7.83	-7.83*	-45.0%*	-35.5%*	-30.0%*	KCNQ2 patch conf=+
O=c1cc(Cl)[nH]c(=O)n1Cc1ccccc1	1.12	i	x	x	x
O=C(NCc1ccc2c(c1)OCO2)c1nc(S(=O)(=O)Cc2ccccc2F)ncc1Cl	x	i	x	x	x
COc1ccc(-c2cnc3n2CCCCC3)cc1	x	i	x	x	x
CC1CN(C(=O)c2ccc(COc3ccc4ccccc4c3)o2)CC(C)O1 (configuration not stated)	-10.2	-10.2*	i	i	i
COc1ccc(OC)c(S(=O)(=O)N2CCN(c3ccccc3)CC2)c1	0.08	i	x	x	x
Cc1cccc(N(Cc2ccccc2)C(=O)c2ccccc2S(C)(=O)=O)c1	x	i	x	x	x
COc1cccc(/C=N/N2CCN(c3ccccc3OC)CC2)c1	-5.55	-5.55*	x	x	x
